# Most compounds without a hit are left out; they make up all but 4.8% or so of the library.
# HIF activator: HIF pathway transcriptional activation; activation, % at 7.5 µM (by protocol); AID 1910; U2OS HRE-luciferase reporter, luminescence; normalized: DMSO 0%, desferrioxamine 100%; hit rate 0.32% among 300,000;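 active means mean activation of at least 10% of the iron chelator positive control signal, with at least half of replicates also reaching 10%; inconclusive means mean and replicate majority disagree about reaching 10%; inactive means mean and most replicates under 10%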
# Mot1-301 SUMO: SUMOylation pathway inhibition by Mot1-301 growth rescue. S. cerevisiae Mot1-301 growth rescue, ATP luminescence, 38.5C; percent above DMSO median, 100 means doubled. growth rescue, % at 18.8 µM. hit rate 1% among 320,000. AID 2716;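 active means every valid replicate shows activation above 250% relative to neutral control wells; inactive means the rest, any valid replicate at or below 250%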;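 further: OY570 slx delta 5 strain wells were the positive control but not used for scaling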
# AI-2 QS mod: modulates the Vibrio harveyi AI-2 quorum sensing system; Vibrio harveyi JMH597 AI-2 luminescence/OD600 ratio, 9 h; stronger effect = lower value; strain lacks LuxN and CqsS sensors; 0 = neutral-control median; activity change, % at 7.5 µM; hit rate 0.4% among 300,000; AID 2094; in the data active means activity change below about -75%, passing the limit was not always enough; inconclusive means no clear call, values can overlap the other calls;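 further: luminescence divided by OD600 gain over 9 h not by final OD600 alone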
# ALR inh: human ALR oxidase inhibition via reduced H2O2; inhibition, % (no concentration beside the values); hit rate 3.8% among 290,000; purified ALR, DTT oxidation, H2O2 HRP-luminol luminescence; AID 485317;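 active means mean replicate inhibition above about 79%, with every replicate also reaching it, limit read from the data; inconclusive means only one of the two criteria met; inactive means mean below limit and not every replicate reaching it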
# Target sequence (P55789 whole entry, looked up): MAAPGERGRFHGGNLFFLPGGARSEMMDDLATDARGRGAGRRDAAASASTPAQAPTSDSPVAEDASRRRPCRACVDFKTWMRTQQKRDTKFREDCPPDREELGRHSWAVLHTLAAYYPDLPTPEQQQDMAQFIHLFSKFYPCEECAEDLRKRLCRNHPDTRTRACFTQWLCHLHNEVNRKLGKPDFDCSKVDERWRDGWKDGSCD
# The depositor's hits bear a star; ? = inconclusive; nt = no result shown; + = active, no number.
SMILES,HIF activator,Mot1-301 SUMO,AI-2 QS mod,ALR inh
COc1ccccc1C(=O)NCC(=O)N1CCN(c2ncccn2)CC1,nt,-20.3,nt,0.1
O=C(Nc1ccc(Cc2ccncc2)cc1)c1ccco1,1.8,264.1,-81.9*,-10.8
C/C(=N/OC(=O)c1ccc(C)cc1)c1cccs1,0.5,-64.2,18.0,-17.9
N#Cc1ccc(CSc2ccccn2)c(Cl)c1,1.4,1.5,-1.7,nt
COCCCNC(=O)CS(=O)Cc1nc(-c2cccc(OC)c2)oc1C (stereo unspecified),0.0,-1.4,7.2,99.2*
COc1ccc(NC(=O)CC(=O)Nc2ccc(OC)cc2OC)c(OC)c1,0.0,-15.8,7.6,-26.2
C/C(Cl)=C\Cn1c(Nc2ccccc2)nc2c1c(=O)n(C)c(=O)n2C,0.8,-1.6,16.7,87.2*
CCN(CC)c1ccc(/C=N\N2CCN(Cc3ccc(C)cc3)CC2)cc1,-0.8,12.6,10.8,97.9*
Cc1cccc2[nH]c(CCNC(=O)C3CCC(=O)N(CCc4cccc(F)c4)C3)nc12 (stereo unspecified),0.0,-6.3,30.9,-12.2
COC(CNS(=O)(=O)c1ccc(S(=O)(=O)NC2CC2)cc1)OC,0.0,-16.3,8.2,0.5
CCc1cccc2sc(N3CCN(C(=O)c4ccc([N+](=O)[O-])o4)CC3)nc12,0.3,-5.7,-9.0,-19.1
COc1ccc(C(=O)CSc2nccn2C)c(OC)c1,3.0,2.1,-1.1,72.7
FC(F)Oc1ccc(NC(=S)Nc2ccc3cn[nH]c3c2)cc1,9.8*,-24.3,33.5,1.9
O=C(CN(CCc1ccccc1)Cc1ccccc1)Oc1ccccc1P(=O)(O)O,0.9,195.9,17.2,-1.3
COc1cccc(C2c3[nH]c4ccccc4c3C[C@H]3C(=O)N(c4ccccc4C(=O)N4CCCC4C(=O)O)C(=O)N23)c1 (stereo partly specified),0.0,4.8,25.6,97.2*
CN(C)S(=O)(=O)c1cccc(C(=O)Nc2ccccc2C(=O)NC2CC2)c1,nt,-23.3,nt,-12.8
CCOc1cccc(CN2CCCC(C(=O)c3cccc(C(F)(F)F)c3)C2)c1O (stereo unspecified),0.5,-11.4,28.9,42.8
CCCCC(=O)Nc1ccc(NC(=O)CC)cc1OC,18.5*,21.8,29.3,-4.7
Cc1cc(O)c(Sc2ncn[nH]2)cc1NS(=O)(=O)c1ccc(Cl)cc1,nt,-19.2,nt,92.7*
CC(C(=O)NCC(=O)Nc1ccc(F)c(F)c1F)N1CCN(c2ccc(O)cc2)CC1 (stereo unspecified),nt,3.2,nt,99.1*
Cc1cccc(NC(=S)NNC(=O)CCn2nc(C)c([N+](=O)[O-])c2C)c1,-0.4,-10.1,14.0,3.5
O=C(NCC1CCCO1)c1cc2ccccc2o1 (stereo unspecified),1.3,4.9,16.2,-2.8
CN1CCc2c(sc(NC(=O)c3cc(Cl)sc3Cl)c2C(N)=O)C1,1.2,213.8,30.9,97.3*
COc1ccc(C(=O)Nc2ccc(Cl)c(Cl)c2)c(OC)n1,2.1,-12.1,15.5,-0.3
CN(C)c1ccc2c3c(ccc(N(C)C)c13)C(=O)OC2,-0.7,-3.4,-1.6,79.8*
SMILES,HIF activator,Mot1-301 SUMO,AI-2 QS mod,ALR inh
CCOC(=O)C1CCN(C(=O)CN(c2ccc(OC)cc2)S(=O)(=O)c2c(C)noc2C)CC1,nt,8.6,22.2,89.0*
O=C(CSc1nc2nn(-c3ccccc3)c(=O)c-2c2n1CCCCC2)Nc1ccc(F)c(F)c1,nt,4.6,nt,49.2
CCOc1ccc(-c2nc(CSCC(=O)NCCCN3CCCC3=O)c(C)o2)cc1,-0.3,-1.0,15.9,98.9*
Cc1c(NC(=O)NCc2ccccc2)c(=O)n(-c2ccccc2)n1C,0.2,8.9,30.7,-5.2
O=C(NCC1CCCO1)c1cc2cc(Cl)ccc2[nH]1 (stereo unspecified),1.3,-11.3,-28.3,7.5
O=[N+]([O-])c1ccccc1-c1cc(-c2cc(Cl)ccc2O)n[nH]1,0.3,-1.9,69.4,98.8*
CCCC[C@@H](CNC)NC[C@H](Cc1ccc(O)cc1)NCCc1ccc(OCC)cc1,0.9,-4.5,7.7,7.9
COc1ccccc1OCCn1c(=O)n(C)c2ccccc21,0.0,344.7*,3.1,-5.7
O=C(Cn1cc(C(F)(F)F)cc(Cl)c1=O)NC1CCS(=O)(=O)C1 (stereo unspecified),nt,2.5,nt,0.2
CCN(c1ccc(C)c(C)c1)S(=O)(=O)c1ccc2c(c1)CCN2C(=O)CCC(=O)O,nt,6.6,26.5,98.8*
COc1ccc(-n2c(=O)c3c4c(sc3n3c(=S)[nH]nc23)CCCC4)cc1,0.1,0.0,60.4,95.7*
COc1cc(/C=N/Nc2nc3ccccc3[nH]c2=O)ccc1O,0.1,4.1,17.9,99.1*
CCN(CC)C(=O)c1ccc(S(=O)(=O)c2ccccc2)cc1,-8.6,-7.4,38.7,-15.8
Cc1cc(C(=O)COC(=O)c2ccc(Cl)c(S(N)(=O)=O)c2)c(C)n1CC1CCCO1 (stereo unspecified),-0.4,331.0*,21.1,nt
O=C1C=C(O)c2c(O)cc(O)c(O)c2C1=O,-0.5,-23.6,53.8,97.9*
O=C1c2ccccc2NC(c2ccc(-c3cccc([N+](=O)[O-])c3)o2)N1O (stereo unspecified),1.3,-10.3,41.1,89.6*
CC1CCN(c2ccc3nnc(CCC(=O)Nc4cccc(F)c4)n3n2)CC1,-0.5,-3.9,31.1,-4.7
CCOC(=O)COc1ccc2c(c1)C(=O)CC1(CCN(C(C)=O)CC1)O2,-0.1,-7.5,33.2,-15.2
COc1ccc(CNC(=O)CS(=O)Cc2nc(-c3ccc(C)cc3)oc2C)cc1 (stereo unspecified),0.1,10.7,68.4,99.4*
CC1=CC(=O)C=C(C)C1=NOC(=O)c1cccc([N+](=O)[O-])c1,-1.4,-1.5,62.7,99.9*
O=C1CCCN1CCC1CCN(C2CC(=O)N(Cc3ccc(N4CCCC4=O)cc3)C2=O)CC1 (stereo unspecified),-0.2,62.8,18.7,-5.4
CCC(=O)Nc1ccc(SC#N)cc1C,-0.1,-28.3,-28.3,98.4*
Cc1ccc2nc(-c3cc(N)cc(N)c3)oc2c1,-2.7,-8.7,20.7,-3.0
CCOC(=O)CC(=O)CSCC(=O)Nc1ccc(C)cc1,0.1,0.2,15.1,99.7*
O=C(O)c1ccn(CSc2cc(Cl)ccc2Cl)n1,nt,2.4,nt,-0.2
SMILES,HIF activator,Mot1-301 SUMO,AI-2 QS mod,ALR inh
Cc1cccc(-c2noc(CN(C)S(=O)(=O)c3cc(Cl)ccc3Cl)n2)c1,167.5*,-0.1,13.8,-5.2
Cn1c(=NC(=O)CCS(=O)(=O)c2ccccc2)sc2cc(F)ccc21,-1.1,nt,4.7,nt
COc1ccccc1CNC(=O)COC(=O)c1ncc(Cl)c(Cl)c1Cl,-0.4,-4.8,4.3,-2.0
CN(C)CCCNC(=O)/C(=C\C=C\c1ccccc1)NC(=O)c1ccc([N+](=O)[O-])cc1,0.0,4.8,7.3,-24.5
COc1ccc(/C=N/N=C2\CC3CCC2(C)C3(C)C)cc1O (stereo unspecified),2.6,1.0,16.0,65.8
COc1cccc(OC)c1C(=O)N1CCNCC1,-1.6,-16.0,10.4,-9.2
CC(=O)c1ccc(N2CC(C)(C)C2=O)cc1,-0.1,-3.0,48.2,-2.4
Cc1ccc(NC(=O)CSCC#N)cc1,0.3,2.2,17.3,98.8*

# From PubChem
